Source: PubChem (The Scripps Research Institute Molecular Screening Center)
In the library only some 3.5% were active in any assay of this set; here they are far more common.
GPR151 activ: human GPR151 activation | hit rate 1% among 650,000 | Q8TDV0 | activation, % at 11.2 µM | PathHunter beta-arrestin GPR151 cells, luminescence; in the data active = activation above about 4.9%;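 note: 0% = median of compound wells and 100% = cells with positive control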
Target sequence (Q8TDV0 whole entry, looked up): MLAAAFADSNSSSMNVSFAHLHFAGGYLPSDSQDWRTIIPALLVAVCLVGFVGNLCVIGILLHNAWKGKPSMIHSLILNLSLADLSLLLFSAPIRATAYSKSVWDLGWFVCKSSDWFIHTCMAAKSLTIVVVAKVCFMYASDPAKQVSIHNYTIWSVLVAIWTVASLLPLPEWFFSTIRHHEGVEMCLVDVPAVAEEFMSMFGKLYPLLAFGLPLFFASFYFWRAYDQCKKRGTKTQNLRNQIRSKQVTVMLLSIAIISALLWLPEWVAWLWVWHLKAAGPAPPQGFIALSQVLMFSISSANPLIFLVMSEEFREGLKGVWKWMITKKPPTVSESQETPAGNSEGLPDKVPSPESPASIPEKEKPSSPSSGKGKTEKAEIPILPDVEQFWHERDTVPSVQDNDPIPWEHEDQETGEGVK
FBW7 act: human FBW7 E3 ligase activation, primary screen; Q969H0; AlphaScreen FBW7–phospho-cyclin E peptide binding, activator screen; normalized activity (activation), % at 26.1 µM; hit rate 0.13% among 650,000; in the data active = normalized activity above about 1.9%;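 note: purified mutant Fbw7 with reduced substrate affinity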
MITF primary: inhibitors of human MITF; O75030; AlphaScreen MITF homodimerization, bead proximity signal; AID 1259374; hit rate 0.91% among 650,000; inhibition, % at 2.6 µM; in the data active = inhibition above about 50%;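 note: 0% = vehicle wells with protein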
TEAD-YAP block: TEAD-YAP interaction inhibition | HEK-TIYL cells, TEAD-Gal4/YAP UAS-luciferase luminescence | inhibition, % at 9.12 µM | hit rate 1.4% among 640,000 | AID 1259422; in the data active = inhibition above about 32%;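 note: 0% = median of test compound wells and 100% = reference inhibitor wells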
MITF inh conf: confirmation of human MITF inhibitors; shares compounds with MITF primary; AlphaScreen MITF homodimerization, biotin/His-MITF beads; inhibition, % at 2.6 µM; hit rate 16% among 4,700; AID 1259372;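 active = inhibition above a cutoff derived from the DMSO control wells, cut at about 28% in these data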;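 note: 0% = MITF dimer wells with DMSO only; inhibitors lower the bead chemiluminescence by keeping MITF from dimerizing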
AlphaScreen DR: counter-screen: compounds optically interfering with AlphaScreen; IC50, µM; hit rate 6% among 480; AID 1259373; shares compounds with MITF primary; AlphaScreen optical interference counterscreen, cell-free; call rule not given here
AS interf ctr: AlphaScreen optical interference, counter-screen; shares compounds with MITF primary; LysRS AlphaScreen counterscreen, signal interference, triplicate; inhibition, % at 2.6 µM; hit rate 7.6% among 4,700;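 active = inhibition above a cutoff derived from the DMSO control wells, cut at about 30% in these data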
* = called active by the depositor; · = no result given.

SMILES	GPR151 activ	FBW7 act	MITF primary	TEAD-YAP block	MITF inh conf	AS interf ctr	others
C=CCc1cccc(Cl)c1OCCCNCCN1CCOCC1	0	0	56*	9	5	20
CSc1nc(NN)c2c3c(sc2n1)CN(C)CC3	0	0	74*	-4	7	15
Cc1nc2ccccc2n1CC1CCN(C(=O)CN2C(=O)CCC2=O)CC1	0	0	65*	-2	5	22
CCc1nc2ccccc2c(NC(=O)CNC(C)(C)CC(C)(C)C)c1C	1	0	70*	1	14	-6
COc1cc(CN(C)CCN(C)C)cc(OC)c1O	1	0	55*	3	-3	-4
Cc1ccc(C(C)C)cc1OCCCCN1CCOCC1	1	0	79*	10	-7	-6
Cc1ccc(C2OC3(C(=O)c4ccccc4C3=O)C(c3ccccc3)C23C(=O)c2ccccc2C3=O)cc1 (stereo unspecified)	0	0	1	9	·	·
Cc1ccccc1N(CC(=O)N1CCCC1)S(=O)(=O)c1ccc(Cl)cc1	0	0	19	-12	·	·
CCCNc1nc(NCC)nc2c1ncn2C1CCCCC1	0	0	69*	1	2	5
CCOC(=O)Cc1[nH]nc2c1C(c1cccc(F)c1F)C(C#N)=C(N)O2 (stereo unspecified)	3	2	17	9	·	·
Cc1ccc(CN2CCNC(=O)C2CC(=O)NCCc2ccccc2C(F)(F)F)o1 (stereo unspecified)	0	0	-5	-5	·	·
CCc1ccc(OCCCC(=O)NCCOC)cc1	2	0	21	1	·	·
CCCc1cc(=O)[nH]c(SCC(=O)N(CC)C2CCS(=O)(=O)C2)n1 (stereo unspecified)	1	0	2	-2	·	·
CCC(=O)Nc1sc2c(c1C(N)=O)CCCC2	1	0	-10	11	·	·
CCn1c2ccccc2c2cc(CN3CCN(Cc4ccccc4[N+](=O)[O-])CC3)ccc21	-1	0	65*	-8	0	-6
O=C(CNCCCO)Nc1ccccc1N1CCCCC1	0	0	57*	-2	7	18
Cc1ccc(-c2nnc3s/c(=C\c4ccco4)c(=O)n23)cc1	-1	0	64*	10	75*	-6	AlphaScreen DR=>6.5
COC1(OC)N=C(N)C2(C#N)C(c3ccc(F)cc3)C12C#N (stereo unspecified)	0	0	55*	-12	-2	-4
CCn1c2cc(C)sc2c2cnn(CC(=O)NC(C)(C)C)c(=O)c21	0	0	2	-10	·	·
CSc1ccc(Cc2nnc(NC(=O)C34CC5CC(CC(C5)C3)C4)o2)cc1	-1	0	52*	11	-9	19
CN1CCN(CC(O)Cn2cc(/C=N/O)c3ccccc32)CC1 (stereo unspecified)	-2	0	59*	-3	13	11
O=C(O)CCC(=O)N1N=C(c2ccccc2)CC1c1ccc2c(c1)OCO2 (stereo unspecified)	0	0	4	0	·	·
COc1ccc(C2C(C#N)=C(N)N(c3ccc(Cl)cc3)C3=C2C(=O)CCC3)cc1 (stereo unspecified)	1	0	8	-2	·	·
COc1ccc(-c2n[nH]c(=S)n2/N=C/c2cc(OC)ccc2OC)cc1	1	0	55*	10	-14	6
CC(NC(=O)c1cc(S(=O)(=O)N2CCOCC2)cn1C)c1ccc2c(c1)OCCO2 (stereo unspecified)	2	0	8	0	·	·
SMILES	GPR151 activ	FBW7 act	MITF primary	TEAD-YAP block	MITF inh conf	AS interf ctr	others
CCn1c2ccccc2c2cc(CN3CCN(S(=O)(=O)CC)CC3)ccc21	-1	0	53*	-2	14	10
COC(=O)c1ccc(NC(=O)C(Cc2ccccc2)N2C(=O)c3ccccc3C2=O)cc1 (stereo unspecified)	1	0	2	3	·	·
COC(=O)[C@@H](NC(=O)OC1C(=O)c2cc(Br)ccc2O[C@H]1c1cccc(OC)c1)C(C)C (stereo partly specified)	-1	0	-7	·	·	·
Nc1c(C(=O)Nc2cc(C(F)(F)F)ccc2Cl)sc2nc(-c3cccs3)cc(C(F)(F)F)c12	-1	0	-6	3	·	·
CN(C)CC#CCOC(c1ccccc1)c1ccccc1	-1	0	5	-1	·	·
O=[N+]([O-])c1ccccc1CN1CCN(CCO)CC1	1	0	77*	3	-3	2
CCCNc1nc(Nc2nccc3ccccc23)nc2c1ncn2-c1ccccc1	2	0	-2	6	·	·
COc1ccc(OC)c(C2NC(=O)C(C#N)=C(S)N2c2ccc(F)cc2)c1 (stereo unspecified)	-1	0	8	-10	·	·
COc1ccc(OC)c(-n2cnc3cc(C(=O)NCc4ccco4)ccc32)c1	0	0	75*	-12	20	6
CCOC(=O)C(=O)Nc1sc(C(=O)N2CCOCC2)c(C)c1C#N	1	1	71*	-2	-6	-2
O=[N+]([O-])c1cc(CN2CCCC2)c2cccnc2c1O	0	-1	99*	-2	106*	101*
COc1ccc(NC(=O)c2cccc3ccccc23)cc1	-1	0	-3	-4	·	·
CCc1ccc(NC(=O)CSC2=C(C#N)C(c3cccs3)C(C(=O)Nc3ccccc3)=C(C)N2)cc1 (stereo unspecified)	0	0	57*	11	3	2
O=S1(=O)CCC(NS(=O)(=O)c2cccc3cccnc23)C1 (stereo unspecified)	0	0	2	-2	·	·
O=C(CCC1CCCC1)N1CCN(Cc2cccc(F)c2)CC1	0	0	63*	5	-10	-8
O=C(c1cccc(F)c1)N1CCN(Cc2cccc(F)c2)CC1	-1	0	57*	-6	6	16
CC(C)c1ccccc1NC(=O)CCc1csc(NC(=O)c2ccc(F)cc2)n1	1	0	1	23	·	·
Cc1cccc(-n2cc(-c3ccccc3)c3c(N4CCN(Cc5ccccc5)CC4)ncnc32)c1	1	0	-1	-6	·	·
O=C(O)c1coc(CNC(=O)c2cocc2C(=O)O)c1	0	0	64*	9	50*	14	AlphaScreen DR=>6.5
O=C(NCCCn1ncc2ccccc21)c1cc(COc2c(F)cccc2F)on1	0	0	-3	-4	·	·
CCOC(=O)CSc1nnc(CNC(=O)c2ccc(OC)cc2)n1CC	0	0	16	5	·	·
C=CCNC(=O)CN1CCN(Cc2nc(-c3ccccc3)cs2)CC1	-3	0	70*	-19	-18	2
O=C1CCC(C(=O)NNC(=O)c2ccc(Br)cc2)=NN1	0	0	1	8	·	·
CCOc1ccc(NC(=O)CNC(=O)c2nn(-c3ccc(OC)c(OC)c3)c(=O)c3ccccc23)cc1	1	0	-1	6	·	·
CCN(CC)CCCNCc1ccc(Cl)cc1	0	0	51*	-9	-5	0
COC(=O)CCc1cc2c(C)cc(=O)oc2cc1OCc1ccc(C)cc1	0	0	78*	-9	38*	-72	AlphaScreen DR=>6.5
O=C(CNCCN1CCOCC1)N1CCc2ccccc2C1	-1	0	71*	-6	3	1
